# Assay outcomes (PubChem)
# Most compounds without a hit are left out; they make up all but 7% or so of the library.
# JMJD2A Tudor = qHTS Assay for Inhibitors of JMJD2A-Tudor Domain | Lysine-specific demethylase 4A (Homo sapiens), O75164 | AlphaScreen JMJD2A-Tudor / H3K4me3 peptide binding | Potency, µM (highest dose often 114 µM), for inactives: top-dose activity change, negative = inhibition, most hits filed as inhibitors | 390,000 tested, 4.4% active | AID 504339, 2011; further: potency means the concentration at half of the fitted maximal effect; on the % scale 0 is the no-effect control and ±100 the full control effect; nearly all actives have a fitted effect of over 50% in size
# PLK1 PBD block = qHTS for Inhibitors of PLK1-PDB (polo-like kinase 1 - polo-box domain): Primary Screen; 360,000 tested, 2.8% active; Potency, µM, without a hit: max response, negative = inhibition, most hits filed as inhibitors; AID 720504, 2013; Plk1 PBD binding of FITC phosphopeptide, fluorescence polarization; further: potency means the concentration at half of the fitted maximal effect; series mostly up to about 57 µM; on the % scale 0 is the no-effect control and ±100 the full control effect; nearly all actives have a fitted effect of over 65% in size
# KAT2A inh = qHTS Assay for Inhibitors of GCN5L2; Histone acetyltransferase KAT2A (Homo sapiens), Q92830; GCN5L2 HAT assay, ThioGlo1 CoA-SH fluorescence; Potency, µM (titrated, usually from 58.9 µM), without a hit: at the top dose activity change, negative = inhibition, hits mostly inhibitors; 390,000 tested, 0.21% active; further: potency means the concentration at half of the fitted maximal effect; on the % scale 0 is the no-effect control and ±100 the full control effect
#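 Fluorescence readout, Ex340nm/Em540nm: ThioGlo1 (50uM final) reacts with free CoA thiol released as 20nM GCN5L2 acetylates H3(1-25) peptide (75uM) using acetyl-CoA (70uM). Compound and enzyme sat 15 min beforehand; 20 min room-temperature reaction.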
# HP1b chromo inh = HTS for Inhibitors of HP1-beta Chromodomain Interactions with Methylated Histone Tails | 390,000 tested, 0.56% active | Chromobox protein homolog 1 (Homo sapiens), P83916 | AID 540317, 2011 | Potency, µM (titrated, usually from 114 µM), inactives show at the top dose activity change, negative = inhibition, actives largely listed as inhibitors | AlphaScreen HP1-beta / biotin-H3K9me3 peptide binding; further: potency means the concentration at half of the fitted maximal effect; nearly all actives have a fitted effect of over 70% in size
# Target sequence (P83916 whole entry, looked up): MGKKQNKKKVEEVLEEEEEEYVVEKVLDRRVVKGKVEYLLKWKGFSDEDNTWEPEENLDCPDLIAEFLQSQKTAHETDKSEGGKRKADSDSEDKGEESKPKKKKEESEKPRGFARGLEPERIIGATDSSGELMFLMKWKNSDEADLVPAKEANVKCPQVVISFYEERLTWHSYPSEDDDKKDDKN
#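 AlphaScreen: HP1-beta (50 nM) preformed 30 min with biotin-H3(1-18)K9me3 peptide (50 nM) in PBS pH 7.4, 0.01% Tween-20. Compound added for 30 min at RT, then streptavidin donor/nickel chelate acceptor beads (10 ug/mL) for 30 min.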
# BAZ2B block = qHTS Assay for Inhibitors of BAZ2B; Bromodomain adjacent to zinc finger domain protein 2B (Homo sapiens), Q9UIF8; AlphaScreen BAZ2B-H3K14Ac peptide displacement; Potency, µM (doses to about 114 µM), for inactives: top-dose activity change, negative = inhibition, most hits filed as inhibitors; 360,000 tested, 4.4% active; AID 504333, 2011; further: potency means the concentration at half of the fitted maximal effect; on the % scale 0 is the no-effect control and ±100 the full control effect; nearly all actives have a fitted effect of over 60% in size
#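 AlphaScreen displacement: compounds (up to 110uM) incubated 30 min at room temperature with a preformed 50 nM BAZ2B/50 nM biotinylated H3K14Ac peptide complex in PBS pH 7.4 with Tween-20. Donor and acceptor beads at 10 ug/mL final added, 20 min light-protected before reading.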
# PI5P4K alpha inh = qHTS for Inhibitors of phosphatidylinositol 5-phosphate 4-kinase (PI5P4K); PI5P4Kalpha enzyme, ADP-Glo luminescence, 60 min; hits give low values; max response, %; 330,000 tested, 1.2% active; AID 652105, 2013; active means max response of -50% or lower; inconclusive means between -30% and -50%; inactive means -30% or higher; further: value at the top dose of about 77 µM; on the % scale 0 is the no-effect control and ±100 the full control effect
# Target sequence (P48426 whole entry, looked up): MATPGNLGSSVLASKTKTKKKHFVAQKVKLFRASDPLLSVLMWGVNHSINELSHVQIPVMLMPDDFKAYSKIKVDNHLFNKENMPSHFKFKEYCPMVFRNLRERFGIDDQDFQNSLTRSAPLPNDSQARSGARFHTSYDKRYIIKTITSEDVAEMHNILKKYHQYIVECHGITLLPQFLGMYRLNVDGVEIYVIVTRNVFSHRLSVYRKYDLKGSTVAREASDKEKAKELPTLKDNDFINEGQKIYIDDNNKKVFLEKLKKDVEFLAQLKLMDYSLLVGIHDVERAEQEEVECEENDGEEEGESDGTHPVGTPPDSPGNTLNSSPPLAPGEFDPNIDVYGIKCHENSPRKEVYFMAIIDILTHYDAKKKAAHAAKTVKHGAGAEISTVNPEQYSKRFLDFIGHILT
#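 Enzyme plus substrate dispensed, test compounds pinned in, then ATP (5 microM final) added. After 60 min at RT, ADP-Glo reagent 1 for 45 min and reagent 2 for 30 min preceded luminescence imaging.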
# * = called active by the depositor; u = inconclusive; x = no result shown; [ ] = dose if it differs, or a comment. Unless noted, the call rests on the fitted dose curve; in most records, active means well fitted curve in the direction sought with a large enough effect; inconclusive means small, poorly fitted or top-dose-only effect, or another doubt; inactive means no such curve, though single readings can be large; an effect the other way counts as inactive or inconclusive.
SMILES,JMJD2A Tudor,PLK1 PBD block,KAT2A inh,HP1b chromo inh,BAZ2B block,PI5P4K alpha inh
O=C(c1cc(-c2ccco2)on1)N1CCCc2ccccc21,56.2µM*,u,-9.8%,-7.8%,u,x
Cc1cc(C)c(OCCOCCN(C)C)c(Br)c1,25.1µM*,-1.8%,-4.7%,u,u,3.5
CCOc1ccc(S(=O)(=O)N2CCC(C(=O)NCC3CCCO3)CC2)cc1 (stereo not drawn),-11.7%,-2.9%,-4.0%,22.2%,3.4%,-2.9
Cn1c(Cc2ccccc2)nnc1SCC(=O)c1ccc(Br)s1,-20.0%,21.2µM*,-5.1%,3.1%,-8.2%,-5.4
O=S(=O)(CCN(CCS(=O)(=O)C(F)(F)F)CC1CCCO1)C(F)(F)F (stereo not drawn),-26.7%,26.7µM*,-7.1%,u,-6.2%,x
CCOc1cc(/C=C2/C(=N)N3N=C(C)SC3=NC2=O)ccc1OS(=O)(=O)c1ccc(C)cc1,-22.4%,16.8µM*,-16.9%,1.1%,7.8%,-19.8
CC1(C(=O)NS(=O)(=O)Cc2cccc(Cl)c2)CCN1C(=O)CCc1ccccc1 (stereo not drawn),x,-3.4%,x,x,x,-1.9
N#C/C(N=Nc1ccccc1O)=N\Nc1ccccc1O,22.4µM*,-24.6%,-27.4%,15.8µM*,11.2µM*,u
COc1ccc(NC2=CC(c3ccc(OC)cc3)N(c3ccc(OC)cc3)C2=O)cc1 (stereo not drawn),u,23.8µM*,-1.3%,1.8%,u,0.8
COc1ccc2[nH]c3c(c2c1)CCN1C(=O)N([C@@H](C)C(=O)NC2CCN(Cc4ccccc4)CC2)C(=O)[C@]31C,u,3.4%,-3.8%,4.1%,50.1µM*,3.4
O=C(CCN1C(=O)C2C3C=CC(C3)C2C1=O)Nc1nccs1 (stereo not drawn),11.0%[11.4 µM],29.9µM*,-2.0%,-5.1%,-2.2%,-7.2
O=C(NNC(=O)c1ccc(NC(=O)c2ccccc2)cc1)c1ccc(F)cc1,-23.7%,-9.0%,-16.9%,33.8%,-22.9%,4.6
CN(c1ccc(O)cc1)c1nc(-c2ccccc2)cs1,-24.0%,-3.8%,-8.7%,-7.9%,50.1µM*,16.5
Cc1cc(C)c(SSc2nnnn2-c2ccccc2)c(C)c1,x,2.99µM*,x,x,x,-80.4*
CC1(C(=O)NS(=O)(=O)c2ccc3ccccc3c2)CCN1C(=O)Cc1ccc(-c2ccccc2)cc1 (stereo not drawn),x,42.3µM*,x,x,x,5.6
CCC(CC)=NNc1ccc([N+](=O)[O-])cc1[N+](=O)[O-],-16.8%,-16.9%,0.2%,23.9%,u,3.3
Cn1cc(S(=O)(=O)N2CCCC2)cc1C(=O)O,-30.0%,-12.9%,-6.0%,21.7%,x,3.0
Cc1nn(C)c(C)c1S(=O)(=O)N(CC(=O)NCCCN1CCC(C)CC1)c1ccc(C(C)C)cc1,-0.7%,-20.7%,-0.4%,7.4%,2.1%,8.3
Brc1ccccc1OCCN1CCCC1,20µM*,-0.5%,x,79.4µM*,x,9.5
Cc1csc(NC(=O)c2cccnc2)n1,-9.2%,-10.1%,-4.7%,35.1%,10.1%,-2.1
O=C(COc1ccccc1Cl)Nc1ccc(C(=O)O)cc1NC(=O)COc1ccccc1Cl,-12.5%,-18.6%,2.5%,0.9%,-5.3%,-64.3*
Cc1ccc(Cl)cc1N1CCN(c2cccc[n+]2C)CC1,-2.1%,-5.9%,-12.3%,13.4%,u,2.8
CCOc1ccc(NC(=O)C2CCCN(S(C)(=O)=O)C2)cc1 (stereo not drawn),-8.3%,-7.3%,2.7%,31.6%,5.3%,1.2
COc1ccc(-c2cc3ccc(OCC(C)=O)cc3oc2=O)cc1,-18.2%,-4.7%,-18.3%,19.4%,-23.2%,6.5
CCCn1c(SCC(=O)Nc2cc(C)on2)n[nH]c1=O,-3.6%,-2.1%,-2.4%,34.9%,x,-1.8
SMILES,JMJD2A Tudor,PLK1 PBD block,KAT2A inh,HP1b chromo inh,BAZ2B block,PI5P4K alpha inh
CCN(CC)S(=O)(=O)c1ccc(OC)c(NC(=O)c2cn(CC)c3nc(C)ccc3c2=O)c1,-12.3%,-4.7%,1.7%,23.2%,0.7%,9.0
O=C(O)c1ccccc1NC(=S)NC(=O)c1sc2ccccc2c1Cl,u,11.9µM*,-14.8%,-7.0%,-1.6%,u
CCOC(=O)C1=C(C)N(c2ccc(C)cc2)C(=O)/C1=C\c1cccs1,12.6µM*,2.3%,-9.5%,u,10µM*,3.4
Cc1cc(OCCOCCN(C)CCO)cc(C)c1Cl,-11.9%,-4.2%,4.3%,33.3%,-3.8%,8.6
Cc1ccc(-n2c(=O)c3c4c(sc3n(CC(=O)Nc3ccccc3C)c2=O)CCCCC4)cc1C,-13.7%,x,8.1%,38.2%,2.1%,x
COc1ccc(N2CCN(C(=O)CCc3c(C)nc4cc(-c5ccc(OC)cc5OC)nn4c3C)CC2)cc1,-14.8%,x,-4.1%,4.3%,17.8µM*,x
COc1ccc(N2CC(NC(=O)c3ccc4c(c3)OCO4)CC2=O)cc1 (stereo not drawn),-14.6%,x,-9.2%,23.8%,-2.8%,x
CCc1cccc(C)c1NC(=O)CSc1nnc(CC)n2c1cc1occc12,-11.4%,x,2.4%,54.0%,-21.9%,x
S=c1cn[nH]c2ccccc12,4.47µM*,u,x,89.1µM*,x,-15.0
CCc1ccc(N(CC(=O)NC2CC2)S(=O)(=O)c2ccc(C)cc2)cc1,-1.5%,-7.7%,-10.8%,24.5%,-3.5%,2.5
O=C(COc1ccccc1C(=O)O)Nc1cccc2ccccc12,-12.3%,-8.5%,-3.9%,21.8%,x,4.2
Cc1cc(C)n(-c2ccc(Oc3ccccc3)c(S(=O)(=O)O)c2)n1,89.1µM*,x,-0.8%,3.2%,-33.8%,-10.4
COC(=O)c1cc(-c2ccccc2)sc1NC(=O)CN1C(=O)c2ccccc2C1=O,u,11.9µM*,-0.2%,u,-2.4%,-10.6
CC(C)[C@H](NC(=O)c1ccc(Cl)cc1Cl)C(=O)NNc1cccc(C(=O)O)c1,-4.9%,2.5%,-4.8%,37.7%,x,-3.4
CCN(C/C=C/C#CC(C)(C)C)Cc1cccc(OCc2cc(-c3ccsc3)cs2)c1,x,x,-21.3%,x,x,x
O=C(Nc1ccc2c(c1)OCO2)c1cccc2c1C(=O)N(Cc1cccnc1)C2,u,-5.1%,-12.9%,7.2%,50.1µM*,-15.3
Cc1cc2n(n1)CCC(=O)N2Cc1ccc(C(=O)Nc2ccc(Br)c(C)c2)cc1,-5.2%,x,-8.7%,14.7%,-11.5%,x
CC(C)C(c1nnnn1C1CCCCC1)N1CCOCC1 (stereo not drawn),-13.4%,-6.9%,-4.4%,10.7%,x,x
CC(C)c1ccccc1OCCCN1CCCC1,31.6µM*,3.0%,2.6%,u,u,-2.3
